The results in this text go back to PubChem BioAssay (NCATS).

Records with an inconclusive call do not appear. A call without a number means that no potency is given here. Active and inactive are the calls of the source. The call rests on the fitted dose curve; in most records, active means well fitted activation curve with a large enough effect; inconclusive means small, poorly fitted or top-dose-only effect; inactive means flat fitted curve, though single readings scatter.
Potency means the concentration at half of the fitted maximal effect.

A short description of this experiment: Validation screen for small molecules that induce DNA re-replication in MCF 10A normal breast cells (AID 463097). Further: nearly all actives have a fitted effect of over 60% in size. To be noted: MCF 10A cells, DNA re-replication phenotype imaging; series mostly up to 46.1 µM. In a few lines:
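DNA re-replication was detected as a rise in nuclei with elevated Hoechst fluorescence after a 48 hr compound exposure of MCF 10A cells at 37 C.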
Regarding `C[C@](N)(Cc1ccc(O)c(O)c1)C(=O)O`, the Potency result is “inactive”.

`O=c1c(O)c(-c2ccc(O)c(O)c2)oc2cc(O)cc(O)c12`: the Potency result was “inactive”.

`NCCCCCC(=O)O`: the Potency result was “inactive”. As for `NC(CO)C(=O)NNCc1ccc(O)c(O)c1O` (stereo not given), the entry is “inactive”; as for `Cc1ccc(C(=O)Nc2ccc(S(=O)(=O)O)c3cc(S(=O)(=O)O)cc(S(=O)(=O)O)c23)cc1NC(=O)c1cccc(NC(=O)Nc2cccc(C(=O)Nc3cc(C(=O)Nc4ccc(S(=O)(=O)O)c5cc(S(=O)(=O)O)cc(S(=O)(=O)O)c45)ccc3C)c2)c1`, “inactive”. For the compound `Cc1cnc(C(=O)NCCc2ccc(S(=O)(=O)NC(=O)NC3CCCCC3)cc2)cn1`, the Potency result was “inactive”. As for `O=C(c1ccc(OCCN2CCCCC2)cc1)c1c(-c2ccc(O)cc2)sc2cc(O)ccc12`, the figure is 11.2 µM (active); as for `CN1CCN(C2=Nc3cc(Cl)ccc3Nc3ccccc32)CC1`, “inactive”. As for `CC(C)C(=O)Nc1ccc([N+](=O)[O-])c(C(F)(F)F)c1`, the entry is “inactive”. As for `CCOC(=O)C(C)(C)Oc1ccc(Cl)cc1`, the entry is “inactive”. In the case of `Clc1ccc2c(c1)C(N1CCNCC1)=Nc1ccccc1O2`, the Potency entry was “inactive”. With `CN(Cc1cnc2nc(N)nc(N)c2n1)c1ccc(C(=O)N[C@@H](CCC(=O)O)C(=O)O)cc1`, the Potency result was “inactive”. The entry for `CN(C)CCCN1c2ccccc2CCc2ccc(Cl)cc21` is “inactive”; for `OCCN(CCO)c1nc(N2CCCCC2)c2nc(N(CCO)CCO)nc(N3CCCCC3)c2n1` it is 12.6 µM (active); for `O=C(Nc1ccc([N+](=O)[O-])cc1Cl)c1cc(Cl)ccc1O` it is 0.316 µM (active). As for `Cc1cc(C(C)(C)C)cc(C)c1CC1=NCCN1`, the entry is “inactive”; as for `COC(=O)Nc1nc2ccc(C(=O)c3cccs3)cc2[nH]1`, 0.158 µM (active).

As for `CN1C(C(=O)Nc2ccccn2)=C(O)c2ccccc2S1(=O)=O`, the Potency entry was “inactive”. The entry for `COc1ccccc1OCC(O)CN1CCN(CC(=O)Nc2c(C)cccc2C)CC1` (stereo not given) is “inactive”. `CCOC(=O)c1ncn2c1CN(C)C(=O)c1cc(F)ccc1-2`: the Potency entry is “inactive”.
